Screen size: about 16,000 compounds; about 960 (6%) were called active.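 Rule for the calls: active = compound fluorescence over control fluorescence at most 0.8, a quencher, or at least a set upper limit, an enhancer; inactive = ratio between 0.8 and the set upper limit.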 The list comes from a sample in which actives are over-represented; it also holds similar structures and randomly drawn compounds.

A short description of this assay: fluorescence interference in NS3h DNA assay – biochemical, ChemBridge library, Cy5 readout, artefact control for HCV NS3 helicase inhibitor project (AID 720488). Conditions: Cy5-dT15 DNA with NS3h, at 100 µM, actives lie on both sides, signal over control mean, under 1 quenches.
`CC1CCN(c2ccc([N+](=O)[O-])c(SCCO)c2)CC1`: the fluorescence interference ratio was 0.613 (active).

Turning to `COc1ccc(S(=O)(=O)N(CCc2ccccc2)CC(=O)Nc2ccccc2F)cc1`, the fluorescence interference ratio was 1 (inactive). The result for `COc1ccccc1NC(=O)CN(c1cccc([N+](=O)[O-])c1)S(=O)(=O)c1ccccc1` reads 0.943 (inactive); that for `CCN(CC)c1ccc(/C=C2\C(=O)NC(=O)N(C)C2=O)cc1`, 1.29 (active); that for `CCc1ccccc1NC(=O)C(=O)NCc1ccco1`, 1.09 (inactive). Next, `CCOC(=O)NCc1ccc(N(C)C)cc1`: 0.963 (inactive); `COc1ccc(C2=CC=C(c3ccc(OC)cc3)C2)cc1`: 0.865 (inactive). Next, `COc1cc(/C=C2/SC(=S)N(c3c(C)n(C)n(-c4ccccc4)c3=O)C2=O)c([N+](=O)[O-])cc1OC`: 0.991 (inactive); `CCOc1ccc(C(=O)Nc2ccncc2)cc1`: 0.969 (inactive). Turning to `CN(C(=O)COc1ccc2ccccc2c1)c1ccccc1`, the fluorescence interference ratio is 1.02 (inactive). Next, `O=C(Nc1ccc([N+](=O)[O-])cc1)C1CC(=O)N(c2ccc(Cl)cc2)C1` (stereo not given): 0.885 (inactive). The result for `CC(=O)c1cccc(NC(=O)c2ccc(N(Cc3ccc(Cl)cc3)S(C)(=O)=O)cc2)c1` reads 0.635 (active); that for `Nc1ccc(Sc2ccccc2[N+](=O)[O-])cc1`, 0.899 (inactive). Next, `Cc1c(N2C(=O)S/C(=C\c3ccc(N(C)C)cc3)C2=O)c(=O)n(-c2ccccc2)n1C`: 1.02 (inactive).

On to `O=C(c1ccc(S(=O)(=O)N2CCOCC2)cc1)N1CCN(c2ccccc2)CC1`, for which the fluorescence interference ratio was 0.907 (inactive). The result for `CC12OC3(CCCCC3)C(C)(OC13CCCCC3)O2` reads 0.781 (active); that for `C=CCOc1ccccc1C=C1C(=O)NC(=O)NC1=O`, 0.999 (inactive); that for `NS(=O)(=O)c1ccc(CNC(=O)c2ccc(Cl)cc2[N+](=O)[O-])cc1`, 0.985 (inactive). For `O=C(/C=C/c1ccccc1)NC(=S)Nc1ccc([N+](=O)[O-])cc1`, the fluorescence interference ratio is 1.02 (inactive). The result for `O=C(Nc1ccncc1)c1cc2ccccc2o1` reads 0.446 (active). The result for `CS(=O)(=O)N(CC(=O)Nc1ccc(I)cc1)c1cccc(Cl)c1` reads 0.92 (inactive).

For `COCCCNC(=O)C(=O)NCCc1ccc(OC)c(OC)c1`, the fluorescence interference ratio is 0.956 (inactive). The result for `O=C(CN1C(=O)c2ccc([N+](=O)[O-])cc2C1=O)Nc1cc(Cl)ccc1C(=O)O` reads 0.984 (inactive). For `Cn1cnc2c1c(=O)n(Cc1ccc(F)cc1)c(=O)n2C`, the fluorescence interference ratio is 1.12 (inactive). Next, `COc1ccc2oc(=O)c(C(=O)O)cc2c1`: 1.08 (inactive); `COC(=O)C1CC(OCc2ccccc2)C1` (stereo not given): 0.97 (inactive). Next, `O=C1NC(=O)C(=Cc2cc([N+](=O)[O-])cc(Br)c2O)C(=O)N1`: 0.895 (inactive); `CCOC(=O)c1[nH]c(=O)[nH]c1CSc1nccn1C`: 1.03 (inactive); `COc1ccc(C(=O)Nc2nc3ccc(C)cc3s2)cc1Br`: 1.23 (active). `Cc1cccc(N=C2NC(=O)CS2)c1C`: the fluorescence interference ratio was 1 (inactive). The result for `O=C(Cc1ccc(Cl)cc1)Nc1nccs1` reads 0.993 (inactive); that for `O=[N+]([O-])c1ccc(-c2ccc(I)cc2)cc1`, 0.706 (active); that for `NCCCCNc1ccc([N+](=O)[O-])cc1`, 0.959 (inactive).

With `COc1ccc(S(=O)(=O)Nc2cc(Br)c(O)c(Br)c2)cc1`, the fluorescence interference ratio was 0.972 (inactive).

`COC(=O)c1c(C)oc2ccc(OCC(=O)c3ccccc3)cc12`: the fluorescence interference ratio was 0.818 (inactive). Next, `Cc1ccc(C(=O)Nc2ccc(Cl)cn2)cc1[N+](=O)[O-]`: 1.02 (inactive); `CC(=O)c1cccc(N2C(=O)C3C4C=CC(C5CC45)C3C2=O)c1` (stereo not given): 0.66 (active). Next, `O=C1/C(=C\c2cn(Cc3ccccc3F)c3ccccc23)SC(=S)N1c1ccc([N+](=O)[O-])cc1`: 0.998 (inactive); `O=C(CSc1nc2ccccc2o1)Nc1ccc2c(c1)OCO2`: 0.937 (inactive); `Cc1cc(Br)cc(C)c1NC(=O)c1cc2ccccc2o1`: 0.937 (inactive).

With `CC1=NN(C(=O)c2ccc(Br)cc2)C(O)(c2ccccc2)C1` (stereo not given), the fluorescence interference ratio was 0.753 (active). The result for `O=C1C2C3C=CC(C3)C2C(=O)N1/N=C\c1cccc(I)c1` (stereo not given) reads 0.959 (inactive); that for `CC(C)N1C(=O)/C(=C/c2ccc(O)cc2)SC1=S`, 0.867 (inactive). Next, `CC(C)CC(=O)Nc1cc(C(=O)O)cc(C(=O)O)c1`: 1.05 (inactive); `CCOc1ccccc1NC(=O)/C=C/c1ccc(Cl)cc1`: 1.34 (active); `CCOC(=O)C1=C(C)N=c2s/c(=C/c3ccc(C(=O)OC)cc3)c(=O)n2C1c1ccc(OC(C)=O)cc1` (stereo not given): 1.07 (inactive). Next, `O=C(NCC1OCCc2ccccc21)C(c1ccccc1)c1ccccc1` (stereo not given): 1.08 (inactive). Consider `Cc1cccc(NC(=O)COc2ccc3ccccc3c2)c1C`, for which the fluorescence interference ratio was 1.12 (inactive). As to `CCOC(=O)C1CCN(C(=O)Nc2ccc(Cl)cc2)CC1`, the fluorescence interference ratio was 1.01 (inactive). Next, `Cc1ccc(OCC(=O)NC(C)C)cc1`: 1.11 (inactive); `C=CCOC(=O)C1=C(C)NC(C)=C(C(=O)OCC=C)C1c1cccs1`: 0.9 (inactive).

As to `CN1CCN(C(=O)c2cc3nc(-c4cccs4)cc(C(F)(F)F)n3n2)CC1`, the fluorescence interference ratio is 0.935 (inactive). The result for `NC(=NS(=O)(=O)c1ccccc1)c1ccc(Cl)cc1` reads 1.06 (inactive); that for `CC(=O)COc1ccc2c(-c3ccccc3)cc(=O)oc2c1`, 0.969 (inactive); that for `Cc1cc(C)c(C(O)=Cc2nc3ccccc3[nH]c2=O)c(C)c1`, 1.05 (inactive).

The values above are taken from PubChem BioAssay AID720488 (Milwaukee Institute for Drug Discovery, 2013).
